p97 ATPase inh: inhibitors of human p97 ATPase; inhibition, % at 8 µM; P55072; AID 1481; 0.42% of 220,000 active; recombinant p97 ATPase, Kinase-Glo ATP luminescence, 3 h; in the data active = inhibition above about 15%;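 also: 0% = DMSO vehicle and 100% = wells lacking enzyme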
Target sequence (P55072 whole entry, looked up): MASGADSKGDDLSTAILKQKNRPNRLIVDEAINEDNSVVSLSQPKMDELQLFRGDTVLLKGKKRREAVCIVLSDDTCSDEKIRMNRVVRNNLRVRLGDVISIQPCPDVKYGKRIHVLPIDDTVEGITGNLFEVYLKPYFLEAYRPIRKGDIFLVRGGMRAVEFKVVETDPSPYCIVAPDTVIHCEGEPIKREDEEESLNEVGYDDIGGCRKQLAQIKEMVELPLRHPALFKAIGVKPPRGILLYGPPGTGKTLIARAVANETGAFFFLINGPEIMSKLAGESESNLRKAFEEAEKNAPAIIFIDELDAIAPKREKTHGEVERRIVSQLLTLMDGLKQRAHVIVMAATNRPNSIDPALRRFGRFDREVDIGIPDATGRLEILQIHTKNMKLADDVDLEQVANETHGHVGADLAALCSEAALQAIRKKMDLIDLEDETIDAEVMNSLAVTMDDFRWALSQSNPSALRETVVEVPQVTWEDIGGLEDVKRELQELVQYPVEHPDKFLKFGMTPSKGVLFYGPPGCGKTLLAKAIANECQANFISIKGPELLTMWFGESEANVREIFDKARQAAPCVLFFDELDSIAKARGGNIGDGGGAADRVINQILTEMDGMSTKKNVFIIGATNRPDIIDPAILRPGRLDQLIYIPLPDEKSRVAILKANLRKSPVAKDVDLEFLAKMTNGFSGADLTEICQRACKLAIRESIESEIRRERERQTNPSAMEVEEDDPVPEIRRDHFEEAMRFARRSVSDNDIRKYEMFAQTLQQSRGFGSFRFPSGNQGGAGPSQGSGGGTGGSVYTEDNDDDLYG
Redox H2O2 prof: compounds producing H2O2 with reducing agent – biochemical, NIH compound library profiling, artefact control for MLSCN library redox annotation, primary screen. DTT-dependent redox cycling H2O2, phenol red/HRP absorbance; 100% = 100 µM peroxide control, 0% = buffer. activation, % at 10 µM. 0.03% of 200,000 active. AID 878;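 active = activation of at least 50% relative to the plate's high and low controls in the primary single-dose screen; inactive = activation below 50%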;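 also: compound incubated with DTT at 0.8 mM final as the reducing agent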
S1P3 antag-1: blocks the human S1P3 receptor | CHO S1P3 NFAT-BLA reporter, FRET fluorescence, antagonist mode | inhibition, % at 4.98 µM | 0.27% of 170,000 active;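 active = inhibition above the plate cutoff, the mean inhibition of test wells on that plate plus 3 SD, cut at about 28% in these data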;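 also: cells challenged with S1P at its EC80 of 0.8 µM; blue over green emission ratio from cleaved BLA substrate after 4 h stimulation; 0% = S1P-stimulated wells and 100% = unstimulated DMSO-only wells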
S1P4 ag: activates the human S1P4 receptor; O95977; S1P4-expressing cell line, agonist reporter assay; activation, % at 4.98 µM; 0.35% of 220,000 active; AID 1509; in the data active = activation above about 11%;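 also: 0% = DMSO vehicle and 100% = reference agonist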
Arbovirus inh: blocks arbovirus infection; arbovirus infection cell-based antiviral screen; inhibition, % at 10 µM; 0.37% of 200,000 active; AID 1251; in the data active = inhibition above about 30%
S1P4 antag: human S1P4 receptor antagonism; O95977; S1P4-expressing cells, antagonist mode, reporter read-out; inhibition, % at 4.98 µM; 0.26% of 220,000 active; in the data active = inhibition above about 29%;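 also: 0% = wells stimulated with agonist and 100% = vehicle wells without agonist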
S1P3 antag-2: confirmation of human S1P3 receptor antagonists | 30% of 240 active | AID 1429 | CHO S1P3 NFAT-BLA reporter, FRET, antagonist mode | shares compounds with S1P3 antag-1 | inhibition, % at 4.98 µM;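 active = inhibition above the hit threshold that was computed for the earlier primary screen, cut at about 30% in these data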;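 also: 0% = S1P-stimulated wells and 100% = unstimulated DMSO-only wells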
An asterisk follows results filed as active. This is a sample that favours compounds with a hit; in the whole collection about 1.6% have one here.

For CC(Sc1ccsc1[N+](=O)[O-])C(=O)NCCc1ccc(Cl)cc1 (stereo unspecified) the results were p97 ATPase inh -1.9, Redox H2O2 prof 0.3, S1P4 ag 0.1, Arbovirus inh 3.9 and S1P4 antag -2.0.
For CCCn1c(C)cc(/C=C(\C#N)C(=O)OCC(=O)NC(=O)NCC)c1C the results were p97 ATPase inh -7.4, Redox H2O2 prof -0.1, S1P4 ag 0.4, Arbovirus inh -0.6 and S1P4 antag -17.5.
COC(=O)c1ccc(CSc2nnc(C)n2N)o1 was read as p97 ATPase inh -6.1, Redox H2O2 prof -0.5, S1P3 antag-1 -19.3, S1P4 ag -1.2, Arbovirus inh -3.0 and S1P4 antag -9.6.
For Cc1nc(C(C)NC(=O)CCc2nnc(-c3ccsc3)o2)cs1 (stereo unspecified) the results were p97 ATPase inh 1.2, Redox H2O2 prof -0.8, S1P3 antag-1 37.8*, S1P4 ag 1.1, Arbovirus inh 2.6, S1P4 antag 0.3 and S1P3 antag-2 -8.4.
Screening Cc1ccccc1NC(=O)CSc1nc2cc3c(cc2cc1C)CCC3 returned p97 ATPase inh 3.6, Redox H2O2 prof -6.5, S1P4 ag -1.1, Arbovirus inh -17.7 and S1P4 antag -52.9.
O=C(c1ccco1)N1CCN(S(=O)(=O)/C=C/c2ccccc2)CC1 was read as p97 ATPase inh -0.3, Redox H2O2 prof -2.1, S1P3 antag-1 29.7*, S1P4 ag 1.2, Arbovirus inh 5.3, S1P4 antag -22.1 and S1P3 antag-2 -17.6.
For CCN1/C(=C/c2ccc3cc(C)ccc3[n+]2CC)Sc2cc(C)c(C)cc21 the results were p97 ATPase inh -1.4, Redox H2O2 prof 0.0, S1P3 antag-1 30.6*, S1P4 ag -2.2, Arbovirus inh -34.7, S1P4 antag 1.2 and S1P3 antag-2 21.1.
For O=C(CN1CCN(Cc2ccccc2)CC1)NCCNc1ccc([N+](=O)[O-])cn1 the results were p97 ATPase inh -2.5, Redox H2O2 prof 0.9, S1P3 antag-1 50.6*, S1P4 ag -0.2, Arbovirus inh 10.7, S1P4 antag -1.1 and S1P3 antag-2 -18.2.
For O=C(Nc1nc2c(s1)CCCC2)c1ccc2ncsc2c1 the results were p97 ATPase inh 1.4, Redox H2O2 prof 0.1, S1P3 antag-1 -3.9, S1P4 ag 0.1, Arbovirus inh 23.1 and S1P4 antag 5.4.
`Cc1cc(NNC(=O)Nc2cccc(Cl)c2)nc2c1c(C)nn2C` gave p97 ATPase inh 4.0, S1P3 antag-1 31.7*, S1P4 ag -1.0, S1P4 antag 10.2 and S1P3 antag-2 13.9.
For CCCC(=O)NCCc1nc2cc([N+](=O)[O-])ccc2n1C the results were p97 ATPase inh 3.7, Redox H2O2 prof -0.6, S1P3 antag-1 -24.3, S1P4 ag 0.3, Arbovirus inh 3.6 and S1P4 antag -6.0.
CCCOc1ccc(/C=N\NC(=O)CCc2n[nH]c(=O)[nH]c2=O)cc1OC was read as p97 ATPase inh -4.2, Redox H2O2 prof -0.5, S1P3 antag-1 29.4*, S1P4 ag -1.7, Arbovirus inh 8.4, S1P4 antag -9.2 and S1P3 antag-2 -12.0.
For CCCn1nc(C(=O)Oc2ccc3c(C)cc(=O)oc3c2)c2ccccc2c1=O the results were p97 ATPase inh -2.2, Redox H2O2 prof -0.5, S1P3 antag-1 -4.7, S1P4 ag 1.1, Arbovirus inh 3.5 and S1P4 antag -3.6.
For CC(Sc1nnc(CNc2cccc3ccccc23)n1-c1ccccc1)C(=O)N/N=C/c1ccco1 (stereo unspecified) the results were p97 ATPase inh -1.1, Redox H2O2 prof -7.4, S1P4 ag -0.8, Arbovirus inh -1.2 and S1P4 antag -23.6.
CCN1/C(=C/C=C/c2oc3ccc(-c4ccccc4)cc3[n+]2CC)Oc2ccc(-c3ccccc3)cc21 was read as p97 ATPase inh 8.4, Redox H2O2 prof 1.7, S1P3 antag-1 31.2*, S1P4 ag 0.6, Arbovirus inh -28.2, S1P4 antag 9.7 and S1P3 antag-2 54.4*.
`OC(CN1CCOCC1)c1ccc(F)cc1` (stereo unspecified) gave p97 ATPase inh -7.7, Redox H2O2 prof -2.5, S1P3 antag-1 37.1*, S1P4 ag -0.4, Arbovirus inh 15.0, S1P4 antag -3.1 and S1P3 antag-2 -9.6.
